Assay results as given in paper PMC7862700, “An all-to-all approach to the identification of sequence-specific readers for epigenetic DNA modifications on cytosine”.

Tests used:
Assay in all cases: DAPPL (digital affinity profiling via proximity ligation, sequencing); 10 mM Tris-HCl pH 7.5, 50 mM NaCl, 1 mM DTT, 4% glycerol, room temperature, 30 min; GST-TFs on glutathione beads, 16-mer random dsDNA library, 0.1% formaldehyde crosslink after washing; high values mean tight binding
Details in all cases: protein: recombinant; tags: N-terminal GST; dsDNA, one strand shown
[1] = target: T1, ELK4 (Homo sapiens, UniProt P28324-2 1-405)
T1 sequence: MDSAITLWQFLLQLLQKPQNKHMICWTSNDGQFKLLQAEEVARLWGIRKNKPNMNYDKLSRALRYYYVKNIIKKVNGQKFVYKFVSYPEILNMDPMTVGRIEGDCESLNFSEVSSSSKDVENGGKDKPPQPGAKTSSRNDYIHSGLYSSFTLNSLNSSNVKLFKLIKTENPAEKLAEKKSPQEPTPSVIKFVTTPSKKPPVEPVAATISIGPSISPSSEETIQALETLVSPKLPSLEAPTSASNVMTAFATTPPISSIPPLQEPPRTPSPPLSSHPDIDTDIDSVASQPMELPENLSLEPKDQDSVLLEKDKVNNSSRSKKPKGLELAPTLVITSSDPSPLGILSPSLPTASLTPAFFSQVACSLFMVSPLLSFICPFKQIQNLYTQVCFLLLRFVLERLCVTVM
Method in brief: (§1)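 Binding signal is defined as a hexamer's read frequency for one factor over its frequency for the tag-only sample. To obtain reads, GST-fused human transcription factors were expressed in yeast, captured on glutathione beads, barcoded with DNA and pooled with that sample. Pools met 200 nmole of a 16-mer random double-stranded DNA library in Tris/NaCl/DTT/glycerol buffer for 30 min at room temperature before washing, 0.1% formaldehyde crosslinking, proximity ligation (BsaI/T4 ligase, 1 h, 37 °C), PCR and Illumina NextSeq500 sequencing.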

[2] = target: T2, ELF3 (Homo sapiens, UniProt P78545 1-371)
T2 sequence: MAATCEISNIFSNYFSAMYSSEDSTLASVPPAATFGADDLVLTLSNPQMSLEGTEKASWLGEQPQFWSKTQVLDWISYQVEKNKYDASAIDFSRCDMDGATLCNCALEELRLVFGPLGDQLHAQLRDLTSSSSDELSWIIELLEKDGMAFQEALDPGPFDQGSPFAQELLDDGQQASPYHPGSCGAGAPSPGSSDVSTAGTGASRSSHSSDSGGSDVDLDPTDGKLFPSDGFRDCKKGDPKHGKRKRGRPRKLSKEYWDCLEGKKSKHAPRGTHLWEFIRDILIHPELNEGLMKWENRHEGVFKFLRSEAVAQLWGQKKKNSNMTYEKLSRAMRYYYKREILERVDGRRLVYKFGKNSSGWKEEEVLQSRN
Method in brief: as §1

[3] = target: ETV1 (Homo sapiens, UniProt P50549 1-477)
ETV1, sequence (P50549 whole entry): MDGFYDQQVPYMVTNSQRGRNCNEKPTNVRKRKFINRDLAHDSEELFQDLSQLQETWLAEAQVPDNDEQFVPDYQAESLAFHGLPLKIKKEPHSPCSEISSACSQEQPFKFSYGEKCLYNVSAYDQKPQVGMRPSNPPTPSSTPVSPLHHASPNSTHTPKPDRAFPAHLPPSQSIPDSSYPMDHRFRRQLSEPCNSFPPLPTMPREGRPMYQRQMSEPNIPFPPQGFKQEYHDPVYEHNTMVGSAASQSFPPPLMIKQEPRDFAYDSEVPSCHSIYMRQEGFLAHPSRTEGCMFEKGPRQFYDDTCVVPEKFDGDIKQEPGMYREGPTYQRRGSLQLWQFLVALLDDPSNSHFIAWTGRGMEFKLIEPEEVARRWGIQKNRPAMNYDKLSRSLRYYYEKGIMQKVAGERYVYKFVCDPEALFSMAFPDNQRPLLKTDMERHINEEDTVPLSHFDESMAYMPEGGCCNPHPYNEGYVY
Method in brief: as §1

[4] = target: T3, ERF (Homo sapiens, UniProt P50548 1-548)
T3 sequence: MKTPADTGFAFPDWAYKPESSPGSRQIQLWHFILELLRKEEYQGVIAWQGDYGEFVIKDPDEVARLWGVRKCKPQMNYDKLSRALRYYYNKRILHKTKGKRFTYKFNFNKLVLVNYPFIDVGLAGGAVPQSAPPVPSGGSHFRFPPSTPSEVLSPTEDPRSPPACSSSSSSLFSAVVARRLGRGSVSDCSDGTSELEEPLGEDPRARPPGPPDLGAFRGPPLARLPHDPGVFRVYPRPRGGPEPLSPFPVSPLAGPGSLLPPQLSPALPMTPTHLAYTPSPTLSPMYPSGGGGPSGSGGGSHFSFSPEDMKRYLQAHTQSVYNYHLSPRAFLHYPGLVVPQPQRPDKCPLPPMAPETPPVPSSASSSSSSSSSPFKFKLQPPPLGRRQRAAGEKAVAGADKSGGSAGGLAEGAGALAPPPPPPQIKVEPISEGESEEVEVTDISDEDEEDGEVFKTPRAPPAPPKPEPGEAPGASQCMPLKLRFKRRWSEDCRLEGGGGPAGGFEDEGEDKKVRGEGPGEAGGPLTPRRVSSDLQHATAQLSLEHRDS
Method in brief: as §1

[5] = target: T4, ETV3L (Homo sapiens, UniProt Q6ZN32 1-361)
T4 sequence: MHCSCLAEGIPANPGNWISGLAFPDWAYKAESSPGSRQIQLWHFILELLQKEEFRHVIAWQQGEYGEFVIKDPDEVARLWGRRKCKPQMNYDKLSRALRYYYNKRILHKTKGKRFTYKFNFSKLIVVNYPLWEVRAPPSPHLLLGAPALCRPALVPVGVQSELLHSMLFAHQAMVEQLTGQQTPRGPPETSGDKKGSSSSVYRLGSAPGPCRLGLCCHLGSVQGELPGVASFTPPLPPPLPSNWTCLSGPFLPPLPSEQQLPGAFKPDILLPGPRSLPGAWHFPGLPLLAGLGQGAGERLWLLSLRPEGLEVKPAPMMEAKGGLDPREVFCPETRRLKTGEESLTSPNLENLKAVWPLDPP
Method in brief: as §1

[6] = target: T5, ETS2 (Homo sapiens, UniProt P15036 1-469)
T5 sequence: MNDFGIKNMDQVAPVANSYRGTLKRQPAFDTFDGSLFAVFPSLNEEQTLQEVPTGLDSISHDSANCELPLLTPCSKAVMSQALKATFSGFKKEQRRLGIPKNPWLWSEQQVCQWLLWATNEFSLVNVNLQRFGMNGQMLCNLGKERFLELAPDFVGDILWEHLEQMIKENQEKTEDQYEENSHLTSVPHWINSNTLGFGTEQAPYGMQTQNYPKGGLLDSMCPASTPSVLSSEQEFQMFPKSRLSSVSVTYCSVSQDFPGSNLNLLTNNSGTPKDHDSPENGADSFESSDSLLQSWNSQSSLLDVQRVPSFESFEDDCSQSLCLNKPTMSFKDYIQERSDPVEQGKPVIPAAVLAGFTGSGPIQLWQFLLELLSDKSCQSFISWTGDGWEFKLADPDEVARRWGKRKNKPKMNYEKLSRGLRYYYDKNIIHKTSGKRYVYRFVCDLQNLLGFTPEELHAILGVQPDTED
Method in brief: as §1

[7] = target: T6, SPDEF (Homo sapiens, UniProt O95238 1-335)
T6 sequence: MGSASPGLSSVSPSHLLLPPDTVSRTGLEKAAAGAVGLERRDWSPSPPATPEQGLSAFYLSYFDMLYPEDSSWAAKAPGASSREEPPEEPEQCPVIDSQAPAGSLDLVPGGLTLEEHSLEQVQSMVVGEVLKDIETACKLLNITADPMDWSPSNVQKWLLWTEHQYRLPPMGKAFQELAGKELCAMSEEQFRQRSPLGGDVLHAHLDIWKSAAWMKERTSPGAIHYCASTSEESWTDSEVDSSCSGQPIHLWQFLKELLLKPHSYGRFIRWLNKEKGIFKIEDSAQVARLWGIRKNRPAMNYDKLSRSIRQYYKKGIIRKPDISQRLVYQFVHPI
Method in brief: as §1

[8] = target: T7, ETV7 (Homo sapiens, UniProt Q9Y603 1-341)
T7 sequence: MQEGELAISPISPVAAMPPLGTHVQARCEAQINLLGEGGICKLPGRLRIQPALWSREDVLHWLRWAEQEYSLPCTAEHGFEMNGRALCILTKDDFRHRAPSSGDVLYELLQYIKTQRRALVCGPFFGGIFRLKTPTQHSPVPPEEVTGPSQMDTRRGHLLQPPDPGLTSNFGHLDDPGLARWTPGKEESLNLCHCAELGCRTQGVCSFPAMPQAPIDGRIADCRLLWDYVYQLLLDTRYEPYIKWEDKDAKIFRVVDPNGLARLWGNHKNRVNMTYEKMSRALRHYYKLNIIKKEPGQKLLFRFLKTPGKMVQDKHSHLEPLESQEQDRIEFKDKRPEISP
Method in brief: as §1

[9] = target: T8, ETV3 (Homo sapiens, UniProt P41162-2 1-143)
T8 sequence: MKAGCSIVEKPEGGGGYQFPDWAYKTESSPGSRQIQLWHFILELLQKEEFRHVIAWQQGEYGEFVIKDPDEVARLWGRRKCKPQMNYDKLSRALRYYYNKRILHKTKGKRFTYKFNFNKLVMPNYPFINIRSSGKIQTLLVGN
Method in brief: as §1

[10] = target: ETV6 (Homo sapiens, UniProt P41212 1-452)
ETV6, sequence (P41212 whole entry): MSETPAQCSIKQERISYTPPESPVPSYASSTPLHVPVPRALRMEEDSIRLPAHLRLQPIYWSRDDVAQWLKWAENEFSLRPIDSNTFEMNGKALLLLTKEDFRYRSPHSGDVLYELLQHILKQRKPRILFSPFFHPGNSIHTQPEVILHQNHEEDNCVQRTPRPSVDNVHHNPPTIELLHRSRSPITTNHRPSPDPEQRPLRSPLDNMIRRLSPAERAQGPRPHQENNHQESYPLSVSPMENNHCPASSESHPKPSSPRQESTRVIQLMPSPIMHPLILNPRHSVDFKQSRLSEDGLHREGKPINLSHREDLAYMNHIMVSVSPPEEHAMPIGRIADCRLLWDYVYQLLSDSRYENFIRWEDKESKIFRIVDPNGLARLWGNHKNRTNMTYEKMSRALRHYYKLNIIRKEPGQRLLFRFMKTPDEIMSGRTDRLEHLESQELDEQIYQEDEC
Method in brief: as §1

TGATTA
binding signal [1]: 1.16 fold enrichment (6-mer frequency, TF over GST control) | binding signal [2]: 1.18 fold enrichment (6-mer frequency, TF over GST control) | binding signal [3]: 1.09 fold enrichment (6-mer frequency, TF over GST control) | binding signal [4]: 1.16 fold enrichment (6-mer frequency, TF over GST control) | binding signal [5]: 1.07 fold enrichment (6-mer frequency, TF over GST control) | binding signal [6]: 1.03 fold enrichment (6-mer frequency, TF over GST control) | binding signal [7]: 1.01 fold enrichment (6-mer frequency, TF over GST control) | binding signal [8]: 1.05 fold enrichment (6-mer frequency, TF over GST control) | binding signal [9]: 1.08 fold enrichment (6-mer frequency, TF over GST control) | binding signal [10]: 1.06 fold enrichment (6-mer frequency, TF over GST control)
